8 compounds from PubChem BioAssay (Tox21) can be followed below.

The nature of test [1]: A CellTox Green Cytotoxicity Assay to monitor cytotoxicity in HEK293 cells - 32 hour (AID 1224881). Further: nearly all actives have a fitted effect of over 40% in size. Further: potency means the concentration at half of the fitted maximal effect. The essentials: (§1)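 Each value comes from one timepoint of a single continuous run in which HEK293 cells with CellTox Green were exposed to compound for up to 40 h at 37 C, dye fluorescence rising with cell death.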
The nature of test [2]: A CellTox Green Cytotoxicity Assay to monitor cytotoxicity in HepG2 cells - 0 hour (AID 1224882). Further: on the % scale 0 is the no-effect control and ±100 the full control effect; nearly all actives have a fitted effect of over 35% in size. The method in brief: (§2)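 Continuous culture of HepG2 cells with a membrane-impermeant DNA dye; rising fluorescence marks dead cells. Compound exposure lasted up to 40 h at 37 C, with reads every 8 h from 0 h.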
Test [3] can be described thus: A CellTox Green Cytotoxicity Assay to monitor cytotoxicity in HEK293 cells - 8 hour (AID 1224884). Further: nearly all actives have a fitted effect of over 35% in size. Further: potency means the concentration at half of the fitted maximal effect. The essentials: as §1
A short description of test [4]: qHTS RealTime-Glo MT Cell Viability Assay in HEK293 cells - 8 hour (AID 1224887). Further: nearly all actives have a fitted effect of over 50% in size. Further: potency means the concentration at half of the fitted maximal effect. The method in brief: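 qHTS format; HEK293 cells with NanoLuc/prosubstrate reagent, 37 C/5% CO2 for 5 h pre-dosing; compounds 23 nL in DMSO; luminescence at each time point reflects viable cells.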
Test [5] in a line: A CellTox Green Cytotoxicity Assay to monitor cytotoxicity in HepG2 cells - 8 hour (AID 1224890). Further: nearly all actives have a fitted effect of over 45% in size. Further: potency means the concentration at half of the fitted maximal effect. The method in brief: as §2
Test [6] in a line: qHTS assay to identify small molecule antagonists of the estrogen receptor alpha (ER-alpha) signaling pathway using the BG1 cell line in the presence of 0.1 nM 17-beta-estradiol - cell viability counter screen (AID 1259241). Further: nearly all actives have a fitted effect of over 40% in size. Further: potency means the concentration at half of the fitted maximal effect. The essentials: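 Live-cell protease activity (CellTiter-Fluor fluorescence, 30 min) was read in the same wells after VM7Luc4E2 cells had been exposed to compounds with 0.1 nM 17beta-estradiol for 22 hr at 37C.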

Test [7] is described as follows: qHTS assay to identify small molecule antagonists of the androgen receptor (AR) signaling pathway using the MDA cell line in the presence of 0.5 nM R1881 - cell viability counter screen (AID 1259242). Further: nearly all actives have a fitted effect of over 45% in size. Further: potency means the concentration at half of the fitted maximal effect. The method in brief:
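Fluorescence from CellTiter-Fluor, which reports protease activity of live cells, was read 30 min after reagent addition to MDA-kb2 cells that had been incubated 16 hr with compound and 0.5 nM R1881.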

The target of test [8] is Androgen receptor (Homo sapiens) (UniProt P10275). Briefly: qHTS assay to identify small molecule antagonists of the androgen receptor (AR) signaling pathway using the MDA cell line in the presence of 0.5 nM R1881 (AID 1259243). Further: potency means the concentration at half of the fitted maximal effect; nearly all actives have a fitted effect of over 50% in size. The essentials: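 Inhibition of R1881 (0.5 nM final) induced reporter signal was measured in human MDA-kb2 cells; note the MMTV promoter also responds to GR. Exposure lasted 16 hr at 37C.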
Chain of Androgen receptor (Homo sapiens) (P10275 whole entry, looked up): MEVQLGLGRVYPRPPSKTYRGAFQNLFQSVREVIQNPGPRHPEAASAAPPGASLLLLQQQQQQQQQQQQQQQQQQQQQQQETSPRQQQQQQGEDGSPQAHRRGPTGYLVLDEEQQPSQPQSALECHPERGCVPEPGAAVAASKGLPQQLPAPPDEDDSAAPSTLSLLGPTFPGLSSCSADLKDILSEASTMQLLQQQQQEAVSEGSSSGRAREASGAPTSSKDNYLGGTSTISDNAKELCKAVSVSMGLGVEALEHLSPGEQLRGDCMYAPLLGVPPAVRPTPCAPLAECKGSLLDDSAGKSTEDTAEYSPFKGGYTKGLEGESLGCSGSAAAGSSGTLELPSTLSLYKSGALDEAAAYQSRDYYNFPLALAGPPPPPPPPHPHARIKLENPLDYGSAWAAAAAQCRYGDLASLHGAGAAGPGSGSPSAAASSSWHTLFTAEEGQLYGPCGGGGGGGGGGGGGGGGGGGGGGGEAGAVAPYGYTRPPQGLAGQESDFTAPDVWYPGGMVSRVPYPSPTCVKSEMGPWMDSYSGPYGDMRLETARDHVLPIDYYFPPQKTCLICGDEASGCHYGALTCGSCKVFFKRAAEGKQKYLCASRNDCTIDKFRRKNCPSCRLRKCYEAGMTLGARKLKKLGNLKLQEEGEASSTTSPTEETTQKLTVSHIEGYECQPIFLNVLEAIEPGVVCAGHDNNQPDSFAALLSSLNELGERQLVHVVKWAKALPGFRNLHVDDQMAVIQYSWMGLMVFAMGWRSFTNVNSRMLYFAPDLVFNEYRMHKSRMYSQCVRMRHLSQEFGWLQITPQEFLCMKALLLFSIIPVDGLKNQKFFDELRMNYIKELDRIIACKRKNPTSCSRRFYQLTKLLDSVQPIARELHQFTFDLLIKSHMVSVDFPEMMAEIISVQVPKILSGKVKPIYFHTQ

A short description of test [9]: qHTS assay to identify small molecule HDAC inhibitors (AID 1259364). Further: nearly all actives have a fitted effect of over 45% in size. Further: potency means the concentration at half of the fitted maximal effect. The method in brief:
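Endogenous HDAC class I/II activity was measured in wild-type HCT-116 cells by HDAC-Glo luminescence after 2 h compound treatment.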

A short description of test [10]: qHTS assay to identify small molecule HDAC inhibitors - cell viability counter screen (AID 1259365). Further: nearly all actives have a fitted effect of over 50% in size. Further: potency means the concentration at half of the fitted maximal effect. The essentials:
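HCT-116 (wild type), 1,500 cells/well, overnight 37C/5% CO2; compound in DMSO 2hr; CellTiter-Glo 30min RT; luminescence read.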

A short description of test [11]: qHTS assay to identify small molecule antagonists of the sonic hedgehog signaling (Shh) pathway - cell viability counter screen (AID 1259367). Further: nearly all actives have a fitted effect of over 55% in size. Further: potency means the concentration at half of the fitted maximal effect. The essentials:
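After a 4 hr settling period, 3T3 Gli1-Luc cells were treated with DMSO-dissolved chemicals and conditioned medium, kept 24 hr at 37C in 5% CO2, and assayed for viability by CellTiter-Fluor fluorescence following 1 hr reagent incubation.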

Test [12] in a line: qHTS assay to identify small molecule agonists of the sonic hedgehog signaling (Shh) pathway (AID 1259368; calls by dose curve; further: nearly all actives have a fitted effect of over 15% in size; further: potency means the concentration at half of the fitted maximal effect). The essentials: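 Luminescent signal was taken as a measure of Gli1-controlled luciferase expression in stably transfected NIH/3T3-derived cells that had been treated for 24 hr with compounds delivered in DMSO.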
The nature of test [13]: qHTS RealTime-Glo MT Cell Viability Assay in HEK293 cells - 24 hour (AID 1224886). Further: nearly all actives have a fitted effect of over 50% in size. Further: potency means the concentration at half of the fitted maximal effect. The essentials: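 Quantitative high-throughput screen of the Tox21 10K library in HEK293: cells and RealTime-Glo reagents plated together, compound added at 5 h, luminescence monitored through 40 h at 37 C.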
The target in test [14] is Estrogen receptor (Homo sapiens) (UniProt P03372). As to the kind of experiment: qHTS assay to identify small molecule antagonists of the estrogen receptor alpha (ER-alpha) signaling pathway using the BG1 cell line in the presence of 0.1 nM 17-beta-estradiol (AID 1259244). Further: nearly all actives have a fitted effect of over 50% in size. Further: potency means the concentration at half of the fitted maximal effect. The essentials: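 Quantitative high-throughput screen in VM7Luc4E2 cells: compound plus 0.1 nM E2 (final), 22 h, 37C, 5% CO2; ONE-Glo added, 30 min room temperature, luminescence measured.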
Chain of Estrogen receptor (Homo sapiens) (P03372 whole entry, looked up): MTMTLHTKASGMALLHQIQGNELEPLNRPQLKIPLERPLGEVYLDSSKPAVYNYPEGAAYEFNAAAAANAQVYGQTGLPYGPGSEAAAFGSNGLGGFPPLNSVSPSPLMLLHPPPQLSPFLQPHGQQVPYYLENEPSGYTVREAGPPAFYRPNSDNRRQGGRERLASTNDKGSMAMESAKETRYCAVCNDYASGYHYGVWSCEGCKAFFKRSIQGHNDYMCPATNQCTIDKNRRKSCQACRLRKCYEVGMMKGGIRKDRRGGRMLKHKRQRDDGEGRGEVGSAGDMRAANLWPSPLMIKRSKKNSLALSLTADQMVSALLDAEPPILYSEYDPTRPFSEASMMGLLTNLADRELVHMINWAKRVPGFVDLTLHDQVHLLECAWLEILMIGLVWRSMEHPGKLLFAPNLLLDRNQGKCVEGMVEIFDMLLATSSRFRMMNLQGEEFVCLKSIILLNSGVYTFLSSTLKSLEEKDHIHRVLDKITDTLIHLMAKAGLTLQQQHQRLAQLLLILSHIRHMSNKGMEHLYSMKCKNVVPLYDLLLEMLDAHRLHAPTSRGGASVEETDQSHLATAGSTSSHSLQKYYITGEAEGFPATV

Test [15] is described as follows: qHTS assay to identify small molecule agonists of the sonic hedgehog signaling (Shh) pathway - cell viability counter screen (AID 1259366). Further: nearly all actives have a fitted effect of over 50% in size. Further: potency means the concentration at half of the fitted maximal effect. The essentials:
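CellTiter-Fluor fluorescence read-out, 1 hr at 37C, added after 23hr compound exposure. Cells: 3T3 Gli1-Luc, an NIH/3T3 clone with stably integrated Gli1-Luc reporter, plated 4hr before compound.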

Test [16] can be described thus: A CellTox Green Cytotoxicity Assay to monitor cytotoxicity in HepG2 cells - 32 hour (AID 1224883). Further: nearly all actives have a fitted effect of over 50% in size. Further: potency means the concentration at half of the fitted maximal effect. The essentials: as §2
The nature of test [17]: qHTS RealTime-Glo MT Cell Viability Assay in HepG2 cells - 16 hour (AID 1224885). Further: nearly all actives have a fitted effect of over 50% in size. Further: potency means the concentration at half of the fitted maximal effect. The method in brief: (§3)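 Compound treatment began 5 h after plating HepG2 cells (600/well) with NanoLuc luciferase and prosubstrate. Plates stayed at 37 C for 40 h; luminescence was captured at six time points, 0 h through 40 h.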
Test [18] is described as follows: A CellTox Green Cytotoxicity Assay to monitor cytotoxicity in HEK293 cells - 16 hour (AID 1224888). Further: on the % scale 0 is the no-effect control and ±100 the full control effect; nearly all actives have a fitted effect of over 35% in size. The method in brief: as §1
The nature of test [19]: qHTS RealTime-Glo MT Cell Viability Assay in HepG2 cells - 0 hour (AID 1224889). Further: nearly all actives have a fitted effect of over 50% in size. Further: potency means the concentration at half of the fitted maximal effect. The essentials: as §3
The nature of test [20]: qHTS assay to identify small molecule phospholipidosis (PLD) inducers (AID 1259344; active means well fitted curve in the direction sought with a large enough effect; an effect the other way counts as inactive or inconclusive; further: on the % scale 0 is the no-effect control and ±100 the full control effect). The essentials:
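HepG2 cells grown on collagen I take up LipidTOX Red while exposed to compound for 24 h; after fixation they are imaged at 20x and pit metrics are extracted.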

SMILES strings stand for the structures. Unmarked numbers belong to inactive results. Results filed as inconclusive are left out. Calls of active or inactive are those of the source. Unless noted, the call rests on the fitted dose curve; in most records, active means well fitted curve in the direction sought with a large enough effect in the repeat runs; inconclusive means weak or mixed curves; inactive means no such curve, though single readings can be large; an effect the other way counts as inactive or inconclusive.

For `COP(=O)(OC)O/C(=C\Cl)c1cc(Cl)c(Cl)cc1Cl`, the Potency entry in test [1], in [2], in test [3], in test [4], in [5] and in test [6] was “inactive” each time. Further, the Potency result in test [7], in test [9], in test [10], in test [11] and in [12] was “inactive” throughout. In addition, the Potency in test [8] was 68.6 µM (active).
For the compound `CC(=O)[O][Sn]([c]1ccccc1)([c]1ccccc1)[c]1ccccc1`, the Potency in [1] is 0.219 µM (active); in test [3], 0.347 µM (active); in [13] it was 0.0436 µM (active); in [4], 0.123 µM (active); in [5], 13.8 µM (active); in test [6], 0.545 µM (active). The Potency was 0.306 µM (active) in test [7], 54.5 µM (active) in test [10], 0.0545 µM (active) in test [15] and 0.109 µM (active) in test [11]. Further, the Potency result in test [2], in [14], in test [9] and in test [12] was “inactive” each time.
Regarding `O=C(Nc1ccc(F)cc1F)c1cccnc1Oc1cccc(C(F)(F)F)c1`, the Potency result in test [2], in test [16], in [17], in test [4], in test [18] and in test [19] was “inactive” in each case. Besides, the Potency result in [5], in [6], in test [7], in test [9], in [10] and in test [15] was “inactive” throughout. For the same compound, the Potency result in [11] and in [12] was “inactive” throughout.
Regarding `O=[N+]([O-])c1ccc(Cl)c(Cl)c1Cl`, the Potency result in test [2], in test [16], in test [3], in [17], in test [13] and in [4] was “inactive” in each case. Moreover, the Potency entry in test [19], in test [5], in test [6], in test [7], in test [14] and in [9] was “inactive” throughout. Besides, the Potency result in [10], in [15], in test [11] and in [12] was “inactive” each time.
On to `O=C(N[C@@H]1N=C(c2ccccc2F)c2cccc3c2N(CC3)C1=O)c1cc2ccccc2[nH]1`, for which the Potency in test [1] was 6.01 µM (active); in [16] it was 19 µM (active); in [3], 9.52 µM (active); in test [5], 21.3 µM (active). The Potency entry in test [13], in [4], in test [19], in [7], in test [10] and in test [15] was “inactive” each time. The Potency entry in test [11] and in test [12] was “inactive” throughout. In test [20], the PLD induction is -5.27% [at 0.306 µM].
In the case of `CCN1CCC2(CC1)COc1cc3c(cc12)N(C(=O)c1ccc(-c2ccc(-c4nnc(C)o4)cc2C)cc1)CC3`, the Potency entry in [2], in [9], in test [10] and in test [12] was “inactive” each time. Also, the Potency in [16] was 45.2 µM (active); in [3] it was 50.7 µM (active); in test [17], 45.2 µM (active); in [13], 12.7 µM (active); in [4], 20.2 µM (active); in test [19] it was 20.2 µM (active). Further, the Potency in [5] was 50.7 µM (active); in test [14], 50.2 µM (active); in test [15], 63.3 µM (active); in test [11], 63.3 µM (active).
Consider `Nc1c(Cl)c(Cl)c(Cl)c(Cl)c1Cl`, for which the Potency entry in [1], in test [3], in test [17], in test [13], in [4] and in test [19] was “inactive” throughout. In addition, the Potency entry in test [7], in test [9], in test [15], in test [11] and in [12] was “inactive” throughout.
Take `c1csc(-c2ccc(-c3cccs3)s2)c1`: the Potency result in [2], in test [16], in test [3], in [17], in [13] and in test [4] was “inactive” each time. Moreover, the Potency result in test [18], in [19], in test [5], in test [6], in test [7] and in test [14] was “inactive” each time. Further, the Potency result in test [10], in test [15] and in test [11] was “inactive” each time. Besides, the Potency in test [9] is 5.45 µM (active); in test [12] it was 9.69 µM (active).
